From the supplement of paper PMC6555819 come the findings set out here.

The test system of this assay is VDR:RXRa (NR concentration 270 nM, RXRa partner concentration 90 nM). Briefly: PBM binding z-score (relative to random genomic background probes); higher = stronger binding; sequences stand for … in GC…GCGATTGACAGCGTAGAATGAAGG
Here is the method: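 Protein-binding microarray (Agilent 4x180K custom design, double-stranded 60-nt probes: 5' GC cap, 34-nt variable region, 24-nt constant primer region; full probe sequence given). Purified or IVT nuclear receptor:RXRα heterodimers (3:1 NR:RXRα, mostly 270:90 nM) or homodimers were incubated for 1 h in PBS with 2% milk and no ligand, then detected with Alexa488 antibodies. Fluorescence from o1-orientation probes (~5 replicates averaged) was converted to z-scores against 500 random hg19 background probes. Variable regions are seed direct-repeat (DR0–DR5) sites, all their single-nucleotide variants and half-site ablations.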
Take ACTTACGGGTCAACGAGGGTATAGCACGCGTATA: the PBM binding z-score was 7.1.
The same measure for CGTCAAAGTTCAAGGTGACGTAACAGAAAGCAGC: 3.91.
In turn, TTGAGTAGGTTAGTCGGGGCATTCAGCCAACATA displayed a PBM binding z-score of 2.47.
The same measure for CCGACTGGGGCAGATAGGTTACCATACCATCCGG: -0.389.
The figure for ATCTCTAGGTAAAATTTCAGTGAATCCCGAGGAT is 0.166; for ATATGTAGGTTACAACCGGGTCATTCAGGCTATG it is 4.56; for CAAACTAGGTCACGAACGGTCAAAGTCGAATGAC it is 4.04.
The figure for ATCTCTAGGTAAAAGTTCAGAGAATCCCGAGGAT is 1.43; for CGTCCACGGTCAGAGAGGTCAGTGAATGCCGAGT it is 4.97.
Regarding TCTTGTAGATCAAAGGTTAAGAACGCCGAAGCCT, the PBM binding z-score came to 1.47.
The same measure for ATATGTAGGTTAAGGGTCATTCAGGTTGGTTCGC: 5.83; for TCATATAGGTAAAAGGAGAAAGTCGGTGTGGTAA: 0.929.
With GCTAGTTGGTCAGTAAAAGGTTACACACCGGTCG, the PBM binding z-score is 0.877.
On to AATAGAGGGTCACTAGGCCAGAGTAGGTACGAAT, for which the PBM binding z-score stood at 2.75.
GCTTGTAGGTCAAGGTTAAGAAAGACTAAGCTAA registered a PBM binding z-score of 2.3.
The figure for TAGCGTAGGTCATGGGCCAGTATACCACGCGAAC is 2.24; for TCATATAGGTAATACAGGTGAAAGTTGGCATCTA it is 1.46; for CCTAGCAGGCCATTCTGGGTCACTCAAGGCTTGA it is 1.04.
The same measure for TCTGCTACGTCAGTTGGTCAGCTAACGAGCTGCC: -0.996; for CCTACTGGGCCAAAAAGGTCATTGCTGCCGATAA: 4.46.
The same measure for TAGCCTAGGTCAGATCGCGCCAGTATACGCTATA: 0.314.
With AGAACGAGGGCACGCTGAGTTGATAGCAGAGTAG, the PBM binding z-score was determined as 2.2.
Regarding CAAACTAGGTCAAAGGCCAAAGTCGAGCCAACCA, the PBM binding z-score worked out at 2.6.
The figure for TCTAGCAGGCCAGAGGGTAACTCAAGAGGTACGG is -0.204; for ATACCAAGGTGTTCGTGAGGTCGTTGATACTAAC it is 2.81.
ATCTCGAGGTAAAGATAGTTCAGTGAATGCAAAT: the PBM binding z-score was determined as 1.23.
ACTTACGGGACAACGAGGTTATAGCACGCGTATA: the PBM binding z-score was 2.29.
For the sequence ACTTACGGGTCAACGAGCTTATAGCACGCGTATA, the PBM binding z-score is 3.97.
The same measure for TCTTGTAAATCAGCAGGTTAAGAAAGCTGGCCAA: 0.539; for ATCTCTACGTAAAAGTTCAGTGAATCCCGAGGAT: 1.1.
In turn, ACAGACAGGTGAGTGAAGGCAACTCAGCTGGACG came in with a PBM binding z-score of -0.535.
The figure for TCTCGGAGGACACGAAGGTCAGACCTTTCCAGAG is 2.45; for CCTACTGGGCTATCAGGTCATTGATATCAACGTT it is 1.36.
The same measure for AGAATGAGGTTATTAAGCTCAGGGAATTGCGGTC: 1.38; for CCTACTGGGCCATTCAGAGGTCATAGATCATATG: 3.64.
Turning to AGAATGAGGTTCTTAAGATCAGGGAATTGCGGTC, the PBM binding z-score came out at 0.0724.
The figure for CCAGACAGGTGAATGGTAACTCAGTCTGGTACGC is -0.231; for ATATGTAGGTTAAGGGTCATTCTGGTTGGTTCGC it is 4.92.
The same measure for AATACAGGGTCATCGTAGGCCAGGGTACGCACAG: 5.25; for TGAATGAGGTTAAAGTTCAGGGAACGTGGCGTCG: 4.37.
